From PubChem BioAssay AID493203 (National Center for Advancing Translational Sciences (NCATS), 2011)
Inconclusive results are not listed. Values without a mark were called inactive. Calls come from the whole dose curve; as a rule, active = well fitted activation curve with a large enough effect; inconclusive = small, poorly fitted or top-dose-only effect; inactive = flat fitted curve, though single readings scatter.

Experiment: qHTS Assay for NPC1 Promoter Activators: Initial hit validation from the primary screen;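 note: reporter driven by the mutant form of the NPC1 promoter; % of control where 0% means no effect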
Details: Huh7 NPC1 promoter-luciferase reporter, luminescence, 24 h; series mostly up to 46.1 µM; activity, positive = activation: at the top concentration
Excerpt: NIH Chemical Genomics Center [NCGC] NIH Molecular Libraries Probe Production centers Network [MLPCN] MLPCN Grant: MH089375-01A1 Assay Submitter (PI): Yiannis A. Ioannou NCGC Assay Overview: Niemann Pick Type C (NPC) is a rare neurodegenerative lipidosis that is characterized by lipid storage in the endosomal/lysosomal system. Treatment modalities for this devastating disease are currently non-existent due to the severe obstacles associated with accessing the central nervous system with proteins or genes. The majority of mutations causing NPC disease are missense mutations that are distributed throughout the length of the NPC1 protein, with the most prevalent being the I1061T allele. Although NPC1 mutant proteins may be functional, they are typically trapped in the ER due to misfolding. […] We have developed and optimized a cell based luciferase reporter assay in 1536 well format for the identification of up-regulators of the mutant NPC1 promoter. This assay presents data on the validation of hits from the primary screen.
The NPC1 promoter is cloned in front of the luciferase reporter gene, therefore NPC promoter activation results in luciferase expression. Frozen stock of the NPC1 promoter transfected Huh7 cells were obtained from the laboratory of Dr. Yiannis Ioannou (The Mount Sinai School of Medicine, New York, NY). Cells were propagated and maintained at NCGC in medium containing RPMI-1640 supplemented with 10% FBS, 2mM L-glutamine, and 50ug/ml penicillin/streptomycin. Cells were harvested in and plated for assays in OP-MEM I reduced-serum medium supplemented with 10% FBS. The Amplite luciferase reporter gene assay kit was purchased from ABD Bioquest and prepared/stored according to manufacturers recommendations. qHTS Assay Setup: 1. Dispensed 5ul of Huh7 cells stably expressing NPC1-luciferase at a density of 1500 cells per well 1536-well plates. 2. Incubate cells at 37C, 5% CO2, and 95% humidity for 2 hours. 3. Transferred 23nl per well of compound in DMSO solution. 4. Incubated at 37C, 5% CO2, and 95% humidity for 24 hours. 5. Dispensed 3ul per well of Amplite reagent(ABD Bioquest) per well. 6. Incubate at ambient for 10 minutes. 7. Read using the luminescence protocol on the ViewLux plate reader (Perkin Elmer).

| Compound | activity, positive = activation [%] |
| --- | --- |
| O=C1c2ccccc2C(=O)N1Cc1nc2ccccc2c(=O)n1-c1cccnc1 | -3.22 |
| COc1ccc(C(CC(=O)N2CCC3(CC2)OCCO3)NS(=O)(=O)c2ccc(F)cc2)cc1 (stereo unspecified) | 0.9 |
| COc1cccc(CCNCc2ccc(SC)cc2)c1 | 2.08 |
| Cc1cccn2c(NCC3CCCO3)c(C(C)C)nc12 (stereo unspecified) | 2.28 |
| CN1CCc2cc3c(c4c2C1Cc1ccccc1-4)OCO3 (stereo unspecified) | -44.2 |
| CCC(=NCc1cccnc1)c1c(O)n(-c2ccccc2)c(=O)[nH]c1=O | -5.41 |
